Experimental data reported in the supplement of paper PMC3545927.
The other results are listed elsewhere or left out. No count for the full screen is at hand.

Molecular target: furin, P09958
Experiment: furin cleavage Z-score vs untreated control; higher = more cleavage, active = 3.5 or more, inactive = 1 or less, 8 variable residues between constant flanks
Procedure, shortened: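 Cleavage by purified furin was measured on 8-mer peptides fused to a cDNA oligonucleotide and held on magnetic beads by their N-terminus. Reactions (0.01 ml, 1:10 enzyme:substrate) ran 7.5, 15 or 30 min in 50 mM HEPES pH 7.5 with CaCl2 and NaCl. Released DNA was adapter-tagged by PCR and sequenced, with read counts giving abundance. Log counts versus furin-free reactions were lowess-adjusted and scaled by median absolute deviation to give the cleavage Z-score.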

Chain of furin, P09958 (P09958 whole entry): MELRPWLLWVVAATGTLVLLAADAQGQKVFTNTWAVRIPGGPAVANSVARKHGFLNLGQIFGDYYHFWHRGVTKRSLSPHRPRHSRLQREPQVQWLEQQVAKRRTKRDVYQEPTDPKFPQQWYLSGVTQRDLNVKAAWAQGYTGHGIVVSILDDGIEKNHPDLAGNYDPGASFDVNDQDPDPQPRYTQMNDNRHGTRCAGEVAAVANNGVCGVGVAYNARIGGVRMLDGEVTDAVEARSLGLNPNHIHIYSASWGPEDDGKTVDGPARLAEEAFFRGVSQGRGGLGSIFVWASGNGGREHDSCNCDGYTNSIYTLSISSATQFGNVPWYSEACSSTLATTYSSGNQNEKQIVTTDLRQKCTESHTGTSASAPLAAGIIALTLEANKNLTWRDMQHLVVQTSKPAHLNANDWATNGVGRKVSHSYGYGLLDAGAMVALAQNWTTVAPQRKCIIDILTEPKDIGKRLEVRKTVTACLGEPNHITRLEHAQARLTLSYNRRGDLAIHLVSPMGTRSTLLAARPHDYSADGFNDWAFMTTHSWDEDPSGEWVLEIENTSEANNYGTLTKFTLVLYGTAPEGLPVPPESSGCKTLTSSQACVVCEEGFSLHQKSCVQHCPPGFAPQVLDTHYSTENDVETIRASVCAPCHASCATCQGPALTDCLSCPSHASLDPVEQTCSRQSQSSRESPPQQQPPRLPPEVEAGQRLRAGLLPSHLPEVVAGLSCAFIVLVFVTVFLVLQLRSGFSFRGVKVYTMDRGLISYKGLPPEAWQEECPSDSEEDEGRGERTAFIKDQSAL

Row | Sequence | furin cleavage Z-score (7.5 min) | furin cleavage Z-score (15 min) | furin cleavage Z-score (30 min)
1 | CARFRRIRGEAGNASASA [FS-2491] | -0.28 (inactive) | -0.376 (inactive) | -0.341 (inactive)
2 | CADHEVVTSTAGNASASA [HC2295] | 0.352 (inactive) | -1.49 (inactive) | 1.29
3 | CARFRRSRRTAGNASASA [FS-2666] | 7.49 (active) | 8.92 (active) | 6.66 (active)
4 | CAEVVTSTWTAGNASASA [HC2258] | 2.11 | -0.469 (inactive) | 0.353 (inactive)
5 | CADHWRSRRTAGNASASA [FS-646] | 2.11 | 1.9 | 3.67 (active)
6 | CAEAYRSRRTAGNASASA [FS-1116] | 1.35 | 1.26 | 3.71 (active)
7 | CAMEECSQHTAGNASASA [HC1778] | -0.696 (inactive) | 1.17 | 0.869 (inactive)
8 | CASREVPCHRAGNASASA [HC2437] | 0.554 (inactive) | 0.537 (inactive) | 0.935 (inactive)
9 | CATTPTSGSWAGNASASA [HC56] | -1.1 (inactive) | -0.337 (inactive) | -0.847 (inactive)
10 | CAETEVPCHRAGNASASA [HC2458] | 0.00837 (inactive) | 0.231 (inactive) | 0.879 (inactive)
11 | CARSKRSLSCAGNASASA [FS-2183] | 1.81 | 2.42 | 5.07 (active)
12 | CAWSKRSLSQAGNASASA [FS-3178] | 0.451 (inactive) | 1.67 | 2.52
13 | CARKNRSKNQAGNASASA [FS-3223] | 0.698 (inactive) | -0.524 (inactive) | 0.1 (inactive)
14 | CARSKRSKNQAGNASASA [FS-1973] | 5.82 (active) | 7.57 (active) | 6.19 (active)
15 | CARSSKDTSTAGNASASA [FS-2820] | -0.514 (inactive) | -1.51 (inactive) | -0.361 (inactive)
16 | CARSKRSPGGAGNASASA [FS-1931] | 9.79 (active) | 8.88 (active) | 8.01 (active)
17 | CARSPRGVLRAGNASASA [FS-3089] | -0.934 (inactive) | -0.739 (inactive) | -0.752 (inactive)
18 | CARSPRSASTAGNASASA [FS-1932] | 4.66 (active) | 5.46 (active) | 7.33 (active)
19 | CAMAECSQHLAGNASASA [HC1683] | 0.693 (inactive) | -0.153 (inactive) | 0.354 (inactive)
20 | CAEANAEDVVAGNASASA [HC1366] | 0.916 (inactive) | -1.42 (inactive) | -0.854 (inactive)
21 | CAKHMWNFISAGNASASA [HC1042] | -0.105 (inactive) | -0.376 (inactive) | -0.363 (inactive)
22 | CAITGHRMAWAGNASASA [HC317] | -0.992 (inactive) | -0.446 (inactive) | -1.11 (inactive)
23 | CAPVYCFTPSAGNASASA [HC413] | 0.856 (inactive) | 1.3 | 0.586 (inactive)
24 | CARSARSPPGAGNASASA [FS-3074] | -0.433 (inactive) | -0.609 (inactive) | -0.311 (inactive)
25 | CARSKRCSCSAGNASASA [FS-2809] | 0.463 (inactive) | -0.402 (inactive) | 1.36
26 | CARSSRSPPGAGNASASA [FS-3098] | -0.0484 (inactive) | 0.711 (inactive) | 1.37
27 | CARSKRNIIGAGNASASA [FS-1869] | 6.5 (active) | 8.47 (active) | 8.95 (active)
28 | CARSKRSSSHAGNASASA [FS-2184] | 7.92 (active) | 8.7 (active) | 6.8 (active)
29 | CARSPRSPPGAGNASASA [FS-3091] | 2.88 | 4.13 (active) | 4.13 (active)
30 | CARSKRDPIIAGNASASA [FS-3206] | -1.19 (inactive) | 0.347 (inactive) | 1.06
